Values without a mark were called inactive.
System: Pseudogymnoascus destructans 20631-21
Assay: growth activity index (DuctApe, 0 = no growth, 9 = maximal growth) (index 0-9); higher = more fungal growth (less inhibition), active = 0 or less; extreme values may be limits of the assay
Settings: temperature: 13 °C, YPD
[1] = concentration level (1-4, increasing; Biolog proprietary): 1
[2] = concentration level (1-4, increasing; Biolog proprietary): 2
[3] = concentration level (1-4, increasing; Biolog proprietary): 3
[4] = concentration level (1-4, increasing; Biolog proprietary): 4
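Also: biolog Phenotype Microarray plates PM21–25, OD595 followed daily over 11 days, growth curves converted to index, mean of two independent experiments.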

Structure (SMILES)	growth activity index [1]	growth activity index [2]	growth activity index [3]	growth activity index [4]
CCCCCCCCCCCCCCCC[n+]1ccccc1 [Cetylpyridinium chloride] (Biolog plate: PM21)	5.25	0 (active)	0 (active)	0 (active)
N.N.[Cl][Pt][Cl] [Cisplatin] (Biolog plate: PM24)	5	4.67	4	4
O=[As][O-].[Na+] [Sodium Arsenite] (Biolog plate: PM23)	4	4.67	4.33	5
C[C@@H]1C[C@@H]([C@H](O)CC2CC(=O)NC(=O)C2)C(=O)[C@@H](C)C1 [Cycloheximide] (Biolog plate: PM22)	5	4	4.33	4.33
CN(CC[C@H](N)CC(=O)N[C@H]1C=C[C@H](n2ccc(N)nc2=O)O[C@@H]1C(=O)O)C(=N)N [Blasticidin S] (Biolog plate: PM24)	4.67	4.33	4	4
[N-]=[N+]=[N-] [Sodium Azide] (Biolog plate: PM23)	2.67	1	0 (active)	0.333
O=[As]([O-])([O-])[O-].[Na+].[Na+].[Na+] [Sodium Arsenate] (Biolog plate: PM22)	4.67	4.33	4	2
CC1C=CC=CCCC=CC=CC=CC=CC(OC2OC(C)C(O)C(N)C2O)CC2OC(O)(CC(O)C(O)CCC(O)CC(O)CC(O)CC(=O)OC(C)C(C)C1O)CC(O)C2C(=O)O (stereo unspecified) [Nystatin] (Biolog plate: PM21)	1.75	0 (active)	0 (active)	0 (active)
Nc1ncn[nH]1 [3-Amino-1,2,4-triazole] (Biolog plate: PM22)	0 (active)	0 (active)	0 (active)	0 (active)
CNC1CC(N)C(O)C(OC2OC(CO)C(O)C3OC4(OC(C(N)CO)C(O)C(O)C4O)OC23)C1O (stereo unspecified) [Hygromycin B] (Biolog plate: PM25)	2.67	2	1	0 (active)
[K+].[K+].[O]=[Cr](=[O])([O-])[O-] [Potassium Chromate] (Biolog plate: PM24)	3.33	4	4	4.33
Nc1ccncc1 [4-Aminopyridine] (Biolog plate: PM25)	4.67	4	4.33	1.33
[Cl][Ni][Cl] [Nickel chloride] (Biolog plate: PM21)	5	4.25	4.5	5
C[n+]1ccc(-c2cc[n+](C)cc2)cc1 [Methyl viologen] (Biolog plate: PM24)	1	0 (active)	0.333	0.667
O=[Se](=O)([O-])[O-].[Na+].[Na+] [Sodium Selenate] (Biolog plate: PM23)	5	4	2.67	3
[Na+].[Na+].[O]=[Cr](=[O])([O-])[O][Cr](=[O])(=[O])[O-] [Sodium Dichromate] (Biolog plate: PM21)	4.25	5	5	4.25
CCCC1COC(Cn2cncn2)(c2ccc(Cl)cc2Cl)O1 (stereo unspecified) [Propiconazole] (Biolog plate: PM24)	4.67	2	1	0.333
N#CO [Sodium Cyanate] (Biolog plate: PM23)	5	4.67	4.33	4.67
CCCCC(C#N)(Cn1cncn1)c1ccc(Cl)cc1 (stereo unspecified) [Myclobutanil] (Biolog plate: PM22)	5.33	0.667	0 (active)	0 (active)
O=[Se]([O-])[O-].[Na+].[Na+] [Sodium Selenite] (Biolog plate: PM21)	6	5.25	6	4.75
[Cl][Cr]([Cl])[Cl] [Chromium (III) chloride] (Biolog plate: PM23)	5.33	4	2	3.33
[N-]=[N+]=CC(=O)OC[C@H](N)C(=O)O [Azaserine] (Biolog plate: PM22)	5	4.33	4.67	4.67
[Cl][Cd][Cl] [Cadmium Chloride] (Biolog plate: PM23)	4.33	2	0.667	0 (active)
[O-][I+3]([O-])([O-])O [Sodium metaperiodate] (Biolog plate: PM23)	2	2	4.33	5

From the supplement of paper PMC6124720
